{
  "source": "PubChem BioAssay (Tox21)",
  "note": "Values joined by “and” are separate entries in the source; they are usually repeats but may differ in a detail not shown here. Identical values can stand only once. Records with an inconclusive call do not appear. Where a call stands in place of a potency, no number is given. Active and inactive are the calls of the source. The call rests on the fitted dose curve; in most records, active means well fitted cell-killing curve with a large enough effect in the repeat runs; inconclusive means weak or mixed curves, or effect the other way; inactive means flat fitted curve, though single readings scatter. Potency means the concentration at half of the fitted maximal effect.",
  "data": [
    {"experiment": "qHTS RealTime-Glo MT Cell Viability Assay in HEK293 cells - 8 hour (AID 1224887); further: nearly all actives have a fitted effect of over 50% in size", "settings": "RealTime-Glo luminescence; series mostly up to 76.8 µM", "description": "U.S. Tox21 Program National Center for Advancing Translational Sciences [NCATS] NIH Chemical Genomics Center [NCGC] U.S. Environmental Protection Agency [EPA] National Institutes of Environmental Health Sciences [NIEHS] National Toxicology Program [NTP] U.S. Food and Drug Administration [FDA] Tox21 Assay Overview: Measure of cell viability is critical in the cell-base assay. Analysis of cell viability is necessary for the characterization of cell responses to cytotoxic drugs and environmental stress. A RealTime-Glo MT Cell Viability Assay to monitor cell viability in real time of continues cell culture during 40 hours of compound treatment was used to screen Tox21 10K library compounds in Hek293 cells. The RealTime-Glo MT Cell Viability Assay is a nonlytic, homogeneous, bioluminescent method to measure cell viability in real time using a simple, plate-based method. The assay involves adding NanoLuc luciferase and a cell-permeant prosubstrate to cells in culture. Viable cells reduce the proprietary prosubstrate to generate a substrate for NanoLuc luciferase. This substrate diffuses from cells into the surrounding culture medium, where it is rapidly used by the NanoLuc Enzyme to produce a luminescent signal. The signal correlates with the number of viable cells, making the assay well suited for cytotoxicity studies.\nTox21 Assay Protocol Summary: The mixture of Hek293 cell suspension and reagents were dispensed at 600cells/6 ul/well in 1536-well tissue culture treated black solid bottom plates using a Multidrop dispenser. After the assay plates were incubated at a 37 C/5% CO2 incubator for 5 hours, 23 nL of compounds dissolved in DMSO, positive and negative controls was transferred to the assay plate by a pintool work station. The plates were incubated at 37 C for 40 hours. The luminescence intensity were measured at 0h, 8h, 16h, 24h, 32h and 40h time points using ViewLux plate reader during compound treatment.", "values": [
      {"smiles": "Cc1cc(Cl)ccc1O[C@H](C)C(=O)O", "Potency": "inactive"},
      {"smiles": "CCS(=O)(=O)c1cccnc1S(=O)(=O)NC(=O)Nc1nc(OC)cc(OC)n1", "Potency": "inactive"},
      {"smiles": "O=[N+]([O-])c1cc(Cl)ccc1Cl", "Potency": "inactive"},
      {"smiles": "O=c1[nH]c2ccccc2n1CCCN1CCC(n2c(=O)[nH]c3cc(Cl)ccc32)CC1", "Potency": "9.52 µM (active)"},
      {"smiles": "Cc1ccc(OP(=O)(Oc2ccccc2)Oc2ccccc2)cc1", "Potency": "inactive"},
      {"smiles": "Fc1ccc(Oc2ccnc3cc(Cl)cc(Cl)c23)cc1", "Potency": "7.76 µM (active)"},
      {"smiles": "CCOCCOC(C)=O", "Potency": "inactive"},
      {"smiles": "Cc1cc(SCc2sc(-c3ccc(C(F)(F)F)c(F)c3)nc2C)ccc1OCC(=O)O", "Potency": "inactive"},
      {"smiles": "CC(=[OH+])/C=C(/C)[O-].CC(=[OH+])/C=C(\\C)[O-].CC(=[OH+])/C=C(\\C)[O-].[Fe]", "Potency": "inactive"},
      {"smiles": "Nc1ccc([N+](=O)[O-])cc1Cl", "Potency": "inactive"},
      {"smiles": "ClCc1ccccc1CCl", "Potency": "inactive"},
      {"smiles": "CC[C@H]1C[C@@H]2C[C@H]3c4[nH]c5ccc(OC)cc5c4CCN(C2)[C@@H]13", "Potency": "inactive"},
      {"smiles": "COS(=O)(=O)c1ccc(C)cc1", "Potency": "inactive"},
      {"smiles": "c1cc[c]([Sb]([c]2ccccc2)[c]2ccccc2)cc1", "Potency": "inactive"},
      {"smiles": "CC(C)(COCC1CO1)COCC1CO1", "note": "(stereo not given)", "Potency": "inactive"},
      {"smiles": "[Cl][Sb]([Cl])[Cl]", "Potency": "inactive"},
      {"smiles": "Cl/C=C\\CCl", "Potency": "inactive"},
      {"smiles": "Nc1ccc(Sc2ccc(N)cc2)cc1", "Potency": "inactive"},
      {"smiles": "CC(C)(C)OO", "Potency": "inactive"},
      {"smiles": "C=CC(=O)N(C)C", "Potency": "inactive"},
      {"smiles": "O=[N+]([O-])c1cc([N+](=O)[O-])c2ccccc2c1", "Potency": "inactive"},
      {"smiles": "COc1cc(C=O)cc2c1[C@H](COC(N)=O)[C@]1(OC(C)=O)ON2C[C@H]2[C@@H]1N2C(C)=O", "Potency": "inactive"},
      {"smiles": "CCCCCCCCCCCCCCCC[n+]1ccccc1", "Potency": "45.7 µM (active) and 54.9 µM (active) and 54.2 µM (active)"},
      {"smiles": "N#Cc1ccccc1N", "Potency": "inactive"},
      {"smiles": "O=C(CCl)Nc1ccccc1", "Potency": "inactive"},
      {"smiles": "SCc1ccco1", "Potency": "inactive"},
      {"smiles": "CN(C)C(=S)S", "Potency": "inactive"},
      {"smiles": "CCC(C)c1cc([N+](=O)[O-])cc([N+](=O)[O-])c1OC(=O)C=C(C)C", "note": "(stereo not given)", "Potency": "49 µM (active)"},
      {"smiles": "CC(C)C1CCC(Cc2ccc(Cl)cc2)C1(O)Cn1cncn1", "note": "(stereo not given)", "Potency": "13.7 µM (active)"},
      {"smiles": "CCN", "Potency": "inactive"},
      {"smiles": "O=C(O)C1C2CCC(O2)C1C(=O)O", "note": "(stereo not given)", "Potency": "inactive"},
      {"smiles": "FC(Cl)(Cl)Cl", "Potency": "inactive"},
      {"smiles": "CCOP(=S)(OCC)SCS(=O)(=O)C(C)(C)C", "Potency": "inactive"},
      {"smiles": "O=[N+]([O-])c1ccc(Oc2ccc(C(F)(F)F)cc2[N+](=O)[O-])cc1", "Potency": "19.5 µM (active)"},
      {"smiles": "CC(C)CCCCCOC(=O)c1ccccc1C(=O)OCCCCCC(C)C", "Potency": "inactive"},
      {"smiles": "Cn1[nH]nnc1=S", "Potency": "inactive"},
      {"smiles": "CCCCCCCCCCCCCCC(Br)C(=O)O", "note": "(stereo not given)", "Potency": "inactive"},
      {"smiles": "Cc1cc(C)cc(OP(=O)(Oc2cc(C)cc(C)c2)Oc2cc(C)cc(C)c2)c1", "Potency": "inactive"},
      {"smiles": "ClCCN1CCOCC1", "Potency": "inactive"},
      {"smiles": "NNC(=O)c1ccccc1", "Potency": "inactive"}
    ]}
  ]
}
